# Test results: article PMC7862700, “An all-to-all approach to the identification of sequence-specific readers for epigenetic DNA modifications on cytosine”
# Key:
# Assay in all cases: DAPPL (digital affinity profiling via proximity ligation, sequencing); 10 mM Tris-HCl pH 7.5, 50 mM NaCl, 1 mM DTT, 4% glycerol, room temperature, 30 min; GST-TFs on glutathione beads, 16-mer random dsDNA library, 0.1% formaldehyde crosslink after washing; high values mean tight binding
# Details in all cases: protein: recombinant; tags: N-terminal GST; dsDNA, one strand shown
# FLI1 = target: T1, FLI1 (Homo sapiens, UniProt Q01543 1-452)
# T1 sequence: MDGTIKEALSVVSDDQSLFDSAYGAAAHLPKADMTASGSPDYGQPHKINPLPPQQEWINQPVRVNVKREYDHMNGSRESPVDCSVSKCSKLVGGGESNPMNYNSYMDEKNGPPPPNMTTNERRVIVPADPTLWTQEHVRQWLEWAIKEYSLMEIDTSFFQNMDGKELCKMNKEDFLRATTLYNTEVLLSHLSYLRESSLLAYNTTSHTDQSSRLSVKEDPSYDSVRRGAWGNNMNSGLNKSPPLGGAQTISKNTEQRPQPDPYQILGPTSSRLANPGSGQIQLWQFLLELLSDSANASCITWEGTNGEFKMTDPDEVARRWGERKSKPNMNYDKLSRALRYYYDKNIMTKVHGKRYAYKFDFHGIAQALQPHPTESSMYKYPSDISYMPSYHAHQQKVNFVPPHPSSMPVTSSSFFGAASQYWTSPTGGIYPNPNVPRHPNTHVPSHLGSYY
# Outline: (§1)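 After expression in yeast as GST fusions, human transcription factors were bound to glutathione beads, DNA-barcoded and mixed with a tag-only sample. The pools were incubated with 200 nmole of a 16-mer random double-stranded DNA library in Tris/NaCl/DTT/glycerol buffer (30 min, room temperature), washed and crosslinked with 0.1% formaldehyde. Proximity ligation with BsaI/T4 ligase ran for 1 h at 37 °C, before PCR amplification and sequencing on an Illumina NextSeq500. Binding signal is a hexamer's read frequency for a factor divided by its frequency for the tag-only sample.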
# ELK1 = target: T2, ELK1 (Homo sapiens, UniProt P19419 1-428)
# T2 sequence: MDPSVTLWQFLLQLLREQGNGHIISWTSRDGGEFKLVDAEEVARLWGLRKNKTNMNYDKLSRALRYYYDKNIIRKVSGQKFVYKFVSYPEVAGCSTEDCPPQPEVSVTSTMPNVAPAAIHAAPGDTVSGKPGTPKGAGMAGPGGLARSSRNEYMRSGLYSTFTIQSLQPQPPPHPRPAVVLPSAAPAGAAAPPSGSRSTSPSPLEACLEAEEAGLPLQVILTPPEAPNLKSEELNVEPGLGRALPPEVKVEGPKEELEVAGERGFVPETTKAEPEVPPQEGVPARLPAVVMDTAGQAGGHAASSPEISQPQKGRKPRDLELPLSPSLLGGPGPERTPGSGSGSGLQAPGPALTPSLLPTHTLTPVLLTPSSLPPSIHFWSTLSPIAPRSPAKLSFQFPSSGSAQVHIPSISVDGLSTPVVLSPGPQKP
# Outline: as §1
# GABPA = target: T3, GABPA (Homo sapiens, UniProt Q06546 1-454)
# T3 sequence: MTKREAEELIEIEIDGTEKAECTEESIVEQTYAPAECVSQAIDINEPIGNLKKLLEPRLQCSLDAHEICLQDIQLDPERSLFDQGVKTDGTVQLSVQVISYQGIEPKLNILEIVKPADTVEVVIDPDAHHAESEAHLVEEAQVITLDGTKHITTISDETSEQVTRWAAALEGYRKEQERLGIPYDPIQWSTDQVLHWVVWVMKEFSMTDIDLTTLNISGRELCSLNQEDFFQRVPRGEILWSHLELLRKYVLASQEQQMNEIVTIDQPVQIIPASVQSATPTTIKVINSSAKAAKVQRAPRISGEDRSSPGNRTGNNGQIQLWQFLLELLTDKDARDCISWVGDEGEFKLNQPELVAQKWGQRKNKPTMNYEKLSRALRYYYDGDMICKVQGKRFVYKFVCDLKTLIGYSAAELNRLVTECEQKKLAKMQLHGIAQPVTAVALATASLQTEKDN
# Outline: as §1
# ERG = target: T4, ERG (Homo sapiens, UniProt P11308 1-479)
# T4 sequence: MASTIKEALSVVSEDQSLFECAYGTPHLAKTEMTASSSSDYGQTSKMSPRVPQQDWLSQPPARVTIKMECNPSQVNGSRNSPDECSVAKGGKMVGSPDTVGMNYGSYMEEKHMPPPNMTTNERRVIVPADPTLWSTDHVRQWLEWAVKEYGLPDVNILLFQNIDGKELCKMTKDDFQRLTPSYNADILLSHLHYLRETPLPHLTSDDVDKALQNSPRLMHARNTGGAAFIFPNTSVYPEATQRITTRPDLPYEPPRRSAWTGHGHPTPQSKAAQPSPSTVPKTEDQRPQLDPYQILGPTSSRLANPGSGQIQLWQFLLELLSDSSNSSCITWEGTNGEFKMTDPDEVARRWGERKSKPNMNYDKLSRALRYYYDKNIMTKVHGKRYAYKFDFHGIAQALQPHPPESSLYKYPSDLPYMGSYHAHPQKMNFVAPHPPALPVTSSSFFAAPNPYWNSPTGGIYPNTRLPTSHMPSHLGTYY
# Outline: as §1
# ELF1 = ELF1 (Homo sapiens, UniProt P32519 1-619)
# Sequence of ELF1 (P32519 whole entry): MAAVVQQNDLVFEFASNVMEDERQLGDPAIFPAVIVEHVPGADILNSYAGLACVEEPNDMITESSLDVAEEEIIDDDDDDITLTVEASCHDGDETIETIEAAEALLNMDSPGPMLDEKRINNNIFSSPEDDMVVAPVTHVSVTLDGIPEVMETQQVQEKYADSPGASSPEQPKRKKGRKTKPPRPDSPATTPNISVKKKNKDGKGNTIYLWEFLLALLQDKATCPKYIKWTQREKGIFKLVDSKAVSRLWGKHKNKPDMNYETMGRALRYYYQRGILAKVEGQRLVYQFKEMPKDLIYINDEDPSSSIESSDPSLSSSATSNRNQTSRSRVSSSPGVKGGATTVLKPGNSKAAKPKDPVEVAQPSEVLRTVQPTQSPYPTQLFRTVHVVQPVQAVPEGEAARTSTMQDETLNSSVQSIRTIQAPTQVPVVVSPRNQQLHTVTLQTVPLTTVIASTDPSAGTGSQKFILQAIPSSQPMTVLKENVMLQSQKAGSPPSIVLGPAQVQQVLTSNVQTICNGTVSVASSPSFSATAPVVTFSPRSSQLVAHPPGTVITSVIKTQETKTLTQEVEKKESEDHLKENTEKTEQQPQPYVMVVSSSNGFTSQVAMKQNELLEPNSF
# Outline: as §1
# EHF = target: T5, EHF (Homo sapiens, UniProt Q9NZC4 1-300)
# T5 sequence: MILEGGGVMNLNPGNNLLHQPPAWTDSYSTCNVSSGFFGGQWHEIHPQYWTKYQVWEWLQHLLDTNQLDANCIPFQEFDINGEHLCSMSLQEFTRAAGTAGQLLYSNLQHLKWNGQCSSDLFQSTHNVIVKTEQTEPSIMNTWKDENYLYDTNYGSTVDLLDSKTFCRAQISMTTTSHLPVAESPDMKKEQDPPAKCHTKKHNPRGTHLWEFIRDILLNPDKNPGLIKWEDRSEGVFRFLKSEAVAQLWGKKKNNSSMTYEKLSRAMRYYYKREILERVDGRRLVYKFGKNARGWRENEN
# Outline: as §1
# SPI1 = SPI1 (Homo sapiens, UniProt P17947 1-270)
# Outline: as §1
# SPIB = SPIB (Homo sapiens, UniProt Q01892 1-262)
# Sequence of SPIB (Q01892 whole entry): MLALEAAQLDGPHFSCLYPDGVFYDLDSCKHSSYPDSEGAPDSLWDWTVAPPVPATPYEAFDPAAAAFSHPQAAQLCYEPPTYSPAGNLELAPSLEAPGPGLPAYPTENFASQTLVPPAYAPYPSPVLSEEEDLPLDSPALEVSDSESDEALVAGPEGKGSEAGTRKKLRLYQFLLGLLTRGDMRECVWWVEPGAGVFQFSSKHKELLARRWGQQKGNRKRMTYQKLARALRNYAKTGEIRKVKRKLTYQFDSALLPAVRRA
# Outline: as §1
# ELK3 = target: T6, ELK3 (Homo sapiens, UniProt P41970 1-407)
# T6 sequence: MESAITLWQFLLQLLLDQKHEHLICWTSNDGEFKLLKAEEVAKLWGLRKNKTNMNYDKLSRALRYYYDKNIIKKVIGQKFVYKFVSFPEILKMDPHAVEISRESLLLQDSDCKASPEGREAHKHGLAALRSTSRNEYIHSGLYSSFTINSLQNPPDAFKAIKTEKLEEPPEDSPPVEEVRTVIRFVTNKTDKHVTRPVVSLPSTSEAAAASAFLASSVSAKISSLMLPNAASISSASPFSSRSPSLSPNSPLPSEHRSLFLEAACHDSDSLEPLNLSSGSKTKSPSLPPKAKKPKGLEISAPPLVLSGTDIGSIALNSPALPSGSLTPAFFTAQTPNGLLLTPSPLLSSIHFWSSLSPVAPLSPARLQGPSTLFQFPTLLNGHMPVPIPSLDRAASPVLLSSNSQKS
# Outline: as §1
Sequence,binding signal (FLI1),binding signal (ELK1),binding signal (GABPA),binding signal (ERG),binding signal (ELF1),binding signal (EHF),binding signal (SPI1),binding signal (SPIB),binding signal (ELK3)
CTTGAT,"1.52 fold enrichment (6-mer frequency, TF over GST control)","1.53 fold enrichment (6-mer frequency, TF over GST control)","1.52 fold enrichment (6-mer frequency, TF over GST control)","1.34 fold enrichment (6-mer frequency, TF over GST control)","1.42 fold enrichment (6-mer frequency, TF over GST control)","1.51 fold enrichment (6-mer frequency, TF over GST control)","1.27 fold enrichment (6-mer frequency, TF over GST control)","1.41 fold enrichment (6-mer frequency, TF over GST control)","1.34 fold enrichment (6-mer frequency, TF over GST control)"
CGAATA,"1.09 fold enrichment (6-mer frequency, TF over GST control)","1.23 fold enrichment (6-mer frequency, TF over GST control)","1.17 fold enrichment (6-mer frequency, TF over GST control)","1.07 fold enrichment (6-mer frequency, TF over GST control)","1.28 fold enrichment (6-mer frequency, TF over GST control)","1.2 fold enrichment (6-mer frequency, TF over GST control)","1.13 fold enrichment (6-mer frequency, TF over GST control)","1.11 fold enrichment (6-mer frequency, TF over GST control)","1.21 fold enrichment (6-mer frequency, TF over GST control)"
CGGCTC,"1.27 fold enrichment (6-mer frequency, TF over GST control)","1.29 fold enrichment (6-mer frequency, TF over GST control)","1.2 fold enrichment (6-mer frequency, TF over GST control)","1.33 fold enrichment (6-mer frequency, TF over GST control)","1.27 fold enrichment (6-mer frequency, TF over GST control)","1.31 fold enrichment (6-mer frequency, TF over GST control)","1.33 fold enrichment (6-mer frequency, TF over GST control)","1.33 fold enrichment (6-mer frequency, TF over GST control)","1.31 fold enrichment (6-mer frequency, TF over GST control)"
CTCGTT,"1.18 fold enrichment (6-mer frequency, TF over GST control)","1.31 fold enrichment (6-mer frequency, TF over GST control)","1.26 fold enrichment (6-mer frequency, TF over GST control)","1.25 fold enrichment (6-mer frequency, TF over GST control)","1.27 fold enrichment (6-mer frequency, TF over GST control)","1.27 fold enrichment (6-mer frequency, TF over GST control)","1.35 fold enrichment (6-mer frequency, TF over GST control)","1.24 fold enrichment (6-mer frequency, TF over GST control)","1.15 fold enrichment (6-mer frequency, TF over GST control)"
CCCGTT,"1.17 fold enrichment (6-mer frequency, TF over GST control)","1.08 fold enrichment (6-mer frequency, TF over GST control)","1.21 fold enrichment (6-mer frequency, TF over GST control)","1.26 fold enrichment (6-mer frequency, TF over GST control)","1.12 fold enrichment (6-mer frequency, TF over GST control)","1.15 fold enrichment (6-mer frequency, TF over GST control)","1.28 fold enrichment (6-mer frequency, TF over GST control)","1.19 fold enrichment (6-mer frequency, TF over GST control)","1.18 fold enrichment (6-mer frequency, TF over GST control)"
CTTAAT,"1.37 fold enrichment (6-mer frequency, TF over GST control)","1.2 fold enrichment (6-mer frequency, TF over GST control)","1.34 fold enrichment (6-mer frequency, TF over GST control)","1.13 fold enrichment (6-mer frequency, TF over GST control)","1.26 fold enrichment (6-mer frequency, TF over GST control)","1.24 fold enrichment (6-mer frequency, TF over GST control)","1.31 fold enrichment (6-mer frequency, TF over GST control)","1.3 fold enrichment (6-mer frequency, TF over GST control)","1.47 fold enrichment (6-mer frequency, TF over GST control)"
CCTTAG,"1.3 fold enrichment (6-mer frequency, TF over GST control)","1.3 fold enrichment (6-mer frequency, TF over GST control)","1.18 fold enrichment (6-mer frequency, TF over GST control)","1.24 fold enrichment (6-mer frequency, TF over GST control)","1.27 fold enrichment (6-mer frequency, TF over GST control)","1.3 fold enrichment (6-mer frequency, TF over GST control)","1.21 fold enrichment (6-mer frequency, TF over GST control)","1.34 fold enrichment (6-mer frequency, TF over GST control)","1.23 fold enrichment (6-mer frequency, TF over GST control)"
TATGTT,"1.25 fold enrichment (6-mer frequency, TF over GST control)","1.23 fold enrichment (6-mer frequency, TF over GST control)","1.22 fold enrichment (6-mer frequency, TF over GST control)","1.19 fold enrichment (6-mer frequency, TF over GST control)","1.23 fold enrichment (6-mer frequency, TF over GST control)","1.23 fold enrichment (6-mer frequency, TF over GST control)","1.2 fold enrichment (6-mer frequency, TF over GST control)","1.12 fold enrichment (6-mer frequency, TF over GST control)","1.19 fold enrichment (6-mer frequency, TF over GST control)"
